Data from PubChem BioAssay AID651730 (NMMLSC, 2012).
Calls of active or inactive are those of the source. The rule behind the calls is not given here.

Assay: V-ATPase regulators in yeast, S. cerevisiae, pHLuorin, powder sets 2-3, dose response (AID 651730)
Conditions: S. cerevisiae vacuolar pH, pHluorin fluorescence; series mostly up to 100 µM

NC(=O)c1cccc(C(=O)N2CCN(c3nc4ccc(F)cc4s3)CC2)c1
outcome: inactive

O=C(c1cccc(C(F)(F)F)c1)N1CCN(c2nc3ccc(F)cc3s2)CC1
outcome: inactive

CN(C)Cc1ccc(C(=O)N2CCN(c3nc4ccc(F)cc4s3)CC2)o1
outcome: inactive

COCc1cccc(C(=O)Nc2ccccc2N2CCOCC2)c1
outcome: inactive

Nc1cncc(C(=O)N2CCN(c3nc4ccc(F)cc4s3)CC2)n1
outcome: inactive

N#Cc1cccc(C(=O)Nc2ccccc2N2CCOCC2)c1
outcome: inactive

Cc1cccc(C(=O)N2CCN(c3nc4ccc(F)cc4s3)CC2)n1
outcome: inactive

O=C(c1ccc(C(F)(F)F)o1)N1CCN(c2nc3ccc(F)cc3s2)CC1
outcome: inactive

O=C(Nc1ccccc1N1CCOCC1)c1ccc(C(F)(F)F)o1
outcome: inactive

N#Cc1cccc(C(=O)N2CCN(c3nc4ccc(F)cc4s3)CC2)c1
outcome: inactive

O=C(c1cc(CO)ccn1)N1CCN(c2nc3ccc(F)cc3s2)CC1
outcome: inactive

O=C(Nc1ccccc1N1CCOCC1)c1ccc(-c2ccccc2)o1
outcome: inactive

O=C(Nc1ccccc1N1CCOCC1)c1ccc(Br)o1
outcome: inactive

CS(=O)(=O)c1ccc(C(=O)Nc2ccccc2N2CCOCC2)o1
outcome: inactive

CS(=O)(=O)c1cccc(C(=O)Nc2ccccc2N2CCOCC2)c1
outcome: inactive

Cc1ccnc(C(=O)N2CCN(c3nc4ccc(F)cc4s3)CC2)c1
outcome: inactive

CS(=O)(=O)c1ccc(C(=O)N2CCN(c3nc4ccc(F)cc4s3)CC2)o1
outcome: inactive

Cc1ccc(C(=O)Nc2ccccc2N2CCOCC2)o1
outcome: inactive

CC(C)(C)c1ccc(C(=O)Nc2ccccc2N2CCOCC2)o1
outcome: inactive

CC(C)(C)c1ccc(C(=O)N2CCN(c3nc4ccc(F)cc4s3)CC2)o1
outcome: inactive

Cc1cccc(C(=O)Nc2ccccc2N2CCOCC2)n1
outcome: inactive

O=C(Nc1ccccc1N1CCOCC1)c1cc(Cl)ccn1
outcome: inactive

COCc1ccc(C(=O)N2CCN(c3nc4ccc(F)cc4s3)CC2)o1
outcome: inactive

O=C(c1cccc(C(F)(F)F)n1)N1CCN(c2nc3ccc(F)cc3s2)CC1
outcome: inactive

Cc1ccc(C(=O)N2CCN(c3nc4ccc(F)cc4s3)CC2)o1
outcome: inactive

O=C(c1cc(Cl)ccn1)N1CCN(c2nc3ccc(F)cc3s2)CC1
outcome: inactive

Cc1ccnc(C(=O)Nc2ccccc2N2CCOCC2)c1
outcome: inactive

O=C(Nc1ccccc1N1CCOCC1)c1cccc(Br)n1
outcome: inactive

O=C(Nc1ccccc1N1CCOCC1)c1cccc(Cl)n1
outcome: inactive

O=C(c1cccc(Br)n1)N1CCN(c2nc3ccc(F)cc3s2)CC1
outcome: inactive

CN(C)S(=O)(=O)c1cccc(C(=O)N2CCN(c3nc4ccc(F)cc4s3)CC2)c1
outcome: inactive
